Source: PubChem BioAssay (EPA / NIEHS)
Where a structure was tested more than once in an assay, its records may differ in their call. Activity calls are given as the source filed them. The calls were made as follows: active = hit-call score of the fitted dose curve at least 0.9, where 1 is the maximum; inactive = score below 0.9.

Test: APR_HepG2_MitoticArrest_72hr: Apredica 72-hour HepG2 Assay for Mitotic Arrest (AID 2282918)
Settings: high-content imaging, actives raise or lower the signal
Protocol: APR_HepG2_72hr is a cell-based, multiplexed-readout assay that uses HepG2, a human liver cell line, with measurements taken at 72 hours after chemical dosing in a 384-well plate.APR_HepG2_MitoticArrest_72hr is one of 10 assay component(s) measured or calculated from the APR_HepG2_72hr assay. It is designed to make measurements of cell phenotype, a form of morphology reporter, as detected with fluorescence intensity signals by HCS Fluorescent Imaging technology.Data from the assay component APR_HepG2_MitoticArrest_72hr was analyzed into 1 assay endpoint. This assay endpoint, APR_HepG2_MitoticArrest_72hr, was analyzed with bidirectional fitting relative to DMSO as the negative control and baseline of activity. Using a type of morphology reporter, measures of protein for gain or loss-of-signal activity can be used to understand the signaling at the pathway-level as they relate to the gene . Furthermore, this assay endpoint can be referred to as a primary readout, because this assay has produced multiple assay endpoints where this one serves a signaling function. To generalize the intended target to other relatable targets, this assay endpoint is annotated to the cell cycle intended target family, where the subfamily is arrest.
Cells were treated with dimethyl sulfoxide (DMSO) as a solvent control at a final concentration of 0.5% v/v or with compounds in DMSO with a resulting final DMSO concentration of 0.5% v/v. Compound treatment was done at concentrations of 0.39, 0.78, 1.56, 3.12, 6.24, 12.5, 25, 50, 100, and 200 uM in duplicate on each plate. Cells were treated with compounds for 1, 24, or 72 hr. Carbonyl […] m-chloro-phenylhydrazone (CCCP) and taxol were used as positive controls for mitochondrial function and cytoskeletal stability, respectively; DMSO served as the negative control for this experiment. Cells were fixed by the direct addition of 50 uL formaldehyde in Hank's Balanced Salt Solution (HBSS) to a final concentration of 3.7%. After incubation in the fixation medium for 30 min at room temperature (293-298 K), cells were rinsed twice with HBSS and treated with cell permeabilization buffer (16 uL of 0.5% Triton X-100) for 10 min at room temperature (293-298 K) before labeling. For mitochondrial membrane potential and mitochondrial measurements, pre-fixed cells were incubated with 50 uL of MitoTracker Red CMXRos (Invitrogen) at a concentration of 250 nM for 30 min before fixation. In the remaining cases, post-fixed cells were labeled by incubation with a multiplexed mixture of primary antibodies in HBSS for 60 min at room temperature (293-298 K) to detect immunoreactivity of c-Jun (1:500), phospho-histone H3 (1:100), phospho-histone H2A.x (1:200), p53 (1:400), alpha-tubulin (1:200) and Hoechst 33342 (2 ug/mL). Cells were labeled for multiplexed imaging on two separate plates: a) Hoechst 33342, MitoTracker Red, phospho-histone H3, and alpha-tubulin, and b) Hoechst 33342, phospho-histone H2A.x, and c-Jun. A final rinse with HBSS (50 uL) was performed before analysis. The primary and secondary antibodies for the proteins were phospho-histone H3 (rabbit anti-phospho-histone H3 and FITC-donkey anti-rabbit IgG), phospho-histone H2A.x (mouse anti-phospho-histone H2A.x and FITC-donkey anti-mouse IgG), c-Jun (rabbit anti-phospho-c-Jun and Cy3-donkey anti-rabbit IgG), p53 (sheep anti-p53 and Cy5-donkey anti-sheep IgG), alpha-tubulin (mouse anti-alpha-tubulin and Cy5-donkey anti-mouse IgG). These antibodies are available as the CellCiphr HepG2 assay kit (Millipore).Digital images of each well were captured using a Cellomics ArrayScan VTI (Thermo Scientific Cellomics) (0.8 NA objective, 0.63x optical coupler, and XF-93 filter set) at 20x magnification. The images were acquired using the autofocus feature of the ArrayScan instrument, which entails the following steps. First, the camera focuses on channel 1 (Hoechst 33342), where nuclei are identified. Second, a Z offset of 1 um is used for capturing mitochondria (MitoTracker Red). […]

Row | Compound | AC50 | outcome
1 | CC(C)(OO)c1ccccc1 | 59.4 µM (active) | 
2 | Oc1cccc2cccnc12 | 5.23 µM (active) | 
3 | ClCC(Cl)CCl |  | inactive
4 | C=CC(=O)OCCCCCC(C)C |  | inactive
5 | CCC(C)(C)c1ccc(O)c(C(C)(C)CC)c1 | 59.4 µM (active) | 
6 | C=C(C)C(=O)[O][Sn]([CH2]CCC)([CH2]CCC)[CH2]CCC | 0.0391 µM (active) | 
7 | O=C(O)C(Cl)(Cl)Cl | 114 µM (active) | inactive
8 | CC12CC1(C)C(=O)N(c1cc(Cl)cc(Cl)c1)C2=O (stereo not given) |  | inactive
9 | Cn1sc(Cl)cc1=O | 97.3 µM (active) | 
10 | O=c1[nH]c(=O)[nH]c(=O)[nH]1 |  | inactive
11 | CCN1CCC2(CC1)COc1cc3c(cc12)N(C(=O)c1ccc(-c2ccc(-c4nnc(C)o4)cc2C)cc1)CC3 | 6.34 µM (active) | 
12 | O=C(O)C(F)(F)C(F)(F)C(F)(F)C(F)(F)C(F)(F)C(F)(F)F | 8.69 µM (active) | 
13 | CC(=O)[O][Hg][c]1ccccc1 | 1.83 µM (active) | 
14 | CN(C)N=O |  | inactive
15 | Cc1ccccc1N |  | inactive
16 | COc1cc(-c2ccc(N)c(OC)c2)ccc1N | 24.8 µM (active) | inactive
17 | CCC(=O)C(CC(C)N(C)C)(c1ccccc1)c1ccccc1 (stereo not given) | 75.6 µM (active) | 
18 | O=C(Nc1ccc2[nH]ccc2c1)c1cc2cc(F)ccc2n1Cc1cccc(F)c1 | 22 µM (active) | 
19 | CC(C)(C)c1cc(O)ccc1O |  | inactive
20 | CC(C)(c1ccccc1)c1ccc(O)c(C(C)(C)c2ccccc2)c1 | 29.8 µM (active) | 
21 | CCCCCCCCc1ccc(O)cc1 | 98 µM (active) | 
22 | NC(=O)O | 4.17 µM (active) | 
23 | C[C@@H]1C[C@@H]([C@H](O)CC2CC(=O)NC(=O)C2)C(=O)[C@@H](C)C1 | 0.564 µM (active) | 
24 | C[C@]12CCC(=O)C[C@@H]1CC[C@@H]1[C@@H]2CC[C@]2(C)[C@@H](O)CC[C@@H]12 |  | inactive
25 | O=C(O)C(F)(F)C(F)(F)C(F)(F)C(F)(F)C(F)(F)C(F)(F)C(F)(F)C(F)(F)C(F)(F)C(F)(F)F | 66.5 µM (active) | 
26 | O=C1C2(Cl)C3(Cl)C4(Cl)C(Cl)(Cl)C5(Cl)C3(Cl)C1(Cl)C5(Cl)C24Cl (stereo not given) |  | inactive
27 | CC(C)(C)CC(C)(C)c1ccc(O)cc1 |  | inactive
28 | ClC1(Cl)C2(Cl)C3(Cl)C4(Cl)C(Cl)(Cl)C5(Cl)C3(Cl)C1(Cl)C5(Cl)C24Cl (stereo not given) |  | inactive
